Compound activity as filed in PubChem.
This is a sample that favours compounds with a hit; in the whole collection about 3.5% have one here.
TEAD-YAP block = TEAD-YAP interaction inhibition, primary screen, TEAD-YAP interaction inhibitor project, luminescence, HEK-TIYL cells; TEAD-Gal4/YAP UAS-luciferase luminescence; inhibition, % at 9.12 µM; 1.4% of 640,000 active; AID 1259422, 2018; in the data active = inhibition above about 32%
GPR151 activ = activators of human GPR151, primary screen, cell-based, PathHunter beta-arrestin, luminescence; G-protein coupled receptor 151 (Homo sapiens), Q8TDV0; PathHunter beta-arrestin GPR151 cells; activation, % at 11.2 µM; 1% of 650,000 active; in the data active = activation above about 4.9%
Target sequence (Q8TDV0 whole entry, looked up): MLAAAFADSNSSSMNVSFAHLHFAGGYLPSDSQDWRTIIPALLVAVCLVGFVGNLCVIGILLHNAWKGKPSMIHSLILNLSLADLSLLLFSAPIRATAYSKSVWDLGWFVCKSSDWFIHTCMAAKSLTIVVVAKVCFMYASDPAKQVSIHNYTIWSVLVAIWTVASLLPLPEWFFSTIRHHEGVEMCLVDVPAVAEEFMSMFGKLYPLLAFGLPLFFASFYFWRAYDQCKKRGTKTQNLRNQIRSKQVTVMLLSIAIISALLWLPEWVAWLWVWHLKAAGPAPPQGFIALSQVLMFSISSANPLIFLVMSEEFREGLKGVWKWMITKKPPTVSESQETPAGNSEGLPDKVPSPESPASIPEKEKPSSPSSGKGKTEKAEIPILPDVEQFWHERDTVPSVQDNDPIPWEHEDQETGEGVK
MITF primary = MITF inhibitors, primary screen, biochemical, AlphaScreen, human; Microphthalmia-associated transcription factor (Homo sapiens), O75030; AlphaScreen MITF homodimerization, bead proximity signal; inhibition, % at 2.6 µM; 0.91% of 650,000 active; AID 1259374, 2018; in the data active = inhibition above about 50%
FBW7 activator = FBW7 E3 ligase activators, primary screen, biochemical, AlphaScreen, human; F-box/WD repeat-containing protein 7 (Homo sapiens), Q969H0; AlphaScreen FBW7–phospho-cyclin E peptide binding, activator screen; normalized activity (activation), % at 26.1 µM; 0.13% of 650,000 active; in the data active = normalized activity above about 1.9%;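 also: purified mutant Fbw7 with reduced substrate affinity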
Of the large screens only hits and unclear results are named; the others gave an inactive call.

CCC(CO)Nc1ccc2ncc(-c3cccc(OC)c3)n2n1 (configuration not stated)	TEAD-YAP block 57.3
Cc1cc(C)c2c(c1)-c1c(ssc1=S)C(C)(C)N2C(=O)C(C)C	MITF primary 51.5
S=C(NCCc1ccccc1)N/N=C/c1ccccn1	TEAD-YAP block 80.5
N#Cc1c(/N=C/c2ccc(O)c(O)c2)sc2c1CCCC2	TEAD-YAP block 43
CCN(CC)C1CCN(Cc2c(C(=O)N3CCCCCCC3)nc3sccn23)C1 (configuration not stated)	none
CCOC(=O)N1CCC(N2CCCN(c3nc(C)c4cc(OCC)ccc4n3)CC2)CC1	none
C/C(=N\NC(=O)C1CC1c1ccccc1)C1CC1 (configuration not stated)	none
Cc1cc2c(cc1S(=O)(=O)C(C)CC(=O)NC1CCCCC1)OCC(=O)N2 (configuration not stated)	none
CCC(=O)Nc1c(C)nn(-c2ccc(C)c(C)c2)c1C	none
Nc1cccc(-c2nc(NCc3nc4ccccc4[nH]3)c3ncn(-c4ccccc4)c3n2)c1	TEAD-YAP block 35
O=C(N/C(=C/c1ccccc1)C(=O)N1CCCCCCC1)c1ccccc1	none
CCOc1ccc(Nc2ccc3ccccc3n2)cc1	TEAD-YAP block 41
CC(=O)OC1c2cc(C)ccc2NC(c2ccccc2)C1(C)C (configuration not stated)	TEAD-YAP block 63.1
CCOC(=O)c1cnc2c(OC)cccc2c1NC1CCCCC1	TEAD-YAP block 55
Cc1cc(NC(=O)CSc2nc3ccccc3c3nc(CCN4CCCCC4)nn23)n[nH]1	TEAD-YAP block 58
Cc1nnc(SCC(=O)NC(=O)CCSc2ccccc2)s1	none
COc1cc(Nc2ccnc(Nc3ccc(-n4ccnc4)cc3)n2)cc(OC)c1OC	TEAD-YAP block 51
O=C(Cc1ccc(Br)cc1)Nc1ccc(-c2cn3c(n2)SCC3)cc1	none
CC(=O)c1cccc(NC(=O)C(=O)NC2CC2)c1	none
c1cn(-c2ccc(Nc3nc(Nc4ccc5c(c4)OCO5)c4ncn(-c5ccsc5)c4n3)cc2)cn1	TEAD-YAP block 53
CCOC(=O)c1cnc2c(Cl)c(Cl)ccc2c1NC1CCCCC1	none
CCOC(=O)N1CCN(C(=O)N2c3ccccc3Sc3ccccc32)CC1	TEAD-YAP block 56.4
CC1=C(C(=O)N2CCOCC2)C(c2ccc(Cl)cc2)NC(=S)N1 (configuration not stated)	none
Cc1cccc(C)c1-n1c(SCc2ccccc2F)nc2c(sc(=S)n2-c2c(C)cccc2C)c1=O	TEAD-YAP block 41
Cc1nc(C)n(-c2ccc(Nc3nccc(-c4cccc(-n5ccnn5)c4)n3)cc2)n1	TEAD-YAP block 44
CCOCCCNCC#Cc1ccccc1	none
COc1cc(/C=N/NC(=O)c2ccccc2Cl)cc([N+](=O)[O-])c1O	none
COc1ccccc1C(=O)N/N=C/c1cc([N+](=O)[O-])cc(OC)c1O	none
O=C(c1cn(C[C@H]2CCCNC2)nn1)N1CCOCC1	none
COc1ccc(OCC(O)Cn2c3ccccc3c3ccccc32)cc1 (configuration not stated)	TEAD-YAP block 45.2
CC(=O)c1ccc(N2CCN(CC(=O)NCc3cccs3)CC2)cc1	none
COC(=O)c1ccc2c(c1)sc1nc(-c3ccccc3)cn12	TEAD-YAP block 65
Cc1[nH]n(-c2nc(-c3ccccc3)cs2)c(=O)c1C(c1ccccc1)C(C#N)C(N)=O (configuration not stated)	TEAD-YAP block 59.0
COc1ccc(S(=O)(=O)N2CCN(CC(=O)c3ccc(O)c(O)c3)CC2)cc1	MITF primary 81
CS(=O)(=O)Nc1cccc(-c2ccnc(Nc3cccc(S(N)(=O)=O)c3)n2)c1	TEAD-YAP block 91
O=C(Nc1sc2c(c1C(=O)O)CCCCC2)c1ccccc1F	TEAD-YAP block 56
COc1cccc(/C=N/NC(=O)C(=O)Nc2cccc(C(F)(F)F)c2)c1O	TEAD-YAP block 59
COC(=O)c1cnc(Nc2cc(Cl)ccc2OC)c2ccccc12	none
CCOC(=O)c1cnc2ccc(C(=O)OC)cc2c1Nc1ccc(N2CCCCC2)cc1	none
Cc1ccc2nc(C)c(C(=O)N3CCCC3)n2c1	none
COCc1cc(C)c2c(N)c(C(=O)c3ccc(C)cc3C)sc2n1	FBW7 activator 3.7
CN1C=C/C(=C/c2cccc[n+]2C)c2ccccc21	none
CC1=NN(c2nc3ccccc3[nH]2)C(=O)C1CCC(C)C (configuration not stated)	TEAD-YAP block 73.2
COc1cccc(OC)c1C(=O)Nc1nc2ccc3sc(C)nc3c2s1	none
CCOc1ccc(Nc2nc(-c3sc(C)nc3C)cs2)cc1	TEAD-YAP block 41
Cc1c(NC(=S)N/N=C\c2ccc(N(C)C)cc2)c(=O)n(-c2ccccc2)n1C	none
COC(=O)c1ccc(NC(=O)CCSC2CC(=O)N(c3ccccc3)C2=O)cc1 (configuration not stated)	none
COc1ccc(/C=C2\C=C(c3ccccc3)N(c3ccc(C)cc3C)C2=O)cc1	TEAD-YAP block 45
C=CCN1C(=O)/C(=C/c2ccc(OC(C)=O)c(OCC)c2[N+](=O)[O-])SC1=S	TEAD-YAP block 37.0
O=[N+]([O-])c1cc2c(cc1C(O)c1nnc(-c3ccccc3)o1)OCO2 (configuration not stated)	TEAD-YAP block 81
Cc1cnc(Nc2nccc3ccccc23)nc1Nc1ccc2c(c1)OCO2	none
C[C@@H](OCc1ccccc1)[C@@H]1NC(=O)[C@H]2CN(C(=O)c3cc(F)c(F)cc3F)CCN2C1=O	none
CC(C)(C)C(=O)Nc1ccc(C(=O)/C=C/c2ccco2)cc1	TEAD-YAP block 37
NCCOc1ccc(C(=O)Nc2ccc3[nH]ncc3c2)cn1	TEAD-YAP block 54.1
COc1ccc(-c2cc3nc(C)cc(N)n3n2)cc1	TEAD-YAP block 74
Cc1cccnc1NC(c1ccc([N+](=O)[O-])cc1)c1ccc2cccnc2c1O (configuration not stated)	TEAD-YAP block 70
Cc1ccccc1N=c1oc2ccccc2cc1-c1nc2ccccc2[nH]1	TEAD-YAP block 43
CCc1ccc(Nc2ncc(C(=O)OC)c3ccccc23)cc1	FBW7 activator 4.0
Cc1ccc(C2=CC(c3ccc(F)c(Br)c3)n3c(nc4ccccc43)N2)cc1 (configuration not stated)	TEAD-YAP block 52
O=C(CSc1nnnn1-c1cccc(F)c1)c1ccc2c(c1)OCCO2	TEAD-YAP block 78
Cc1cccc(Nc2nc(NCc3ccco3)c3ccccc3n2)c1	TEAD-YAP block 60.0
O=c1oc(-c2ccc(Oc3cccc(-c4nc5ccccc5c(=O)o4)c3)cc2)nc2ccccc12	none
COC(=O)c1c(NC(=O)/C=C/C(=O)O)sc(C)c1-c1cc(C)ccc1C	TEAD-YAP block 42
Cc1ccc(NC(=O)CC2(C(=O)O)CCCC2)cc1	none
Cc1nc2ccc(Nc3nccc(-c4cncc(N5CCOCC5)c4)n3)cc2o1	none
Cc1cc(C)c(C#N)c(SC/C=C/CSc2nc(C)cc(C)c2C#N)n1	none
CCOC(=O)c1c(NC(=O)c2ccc(OCCC(C)C)cc2)sc2c1CCCCC2	none
